This test can be described thus: toxicity toward HepG2 hepatoma cells – cell-based, dry powder samples, cytotoxicity control, dose response (AID 720568).

Structures are written as SMILES. Entries with a potency or affinity are not part of this list. The source made the active and inactive calls. The rule behind the calls is not given here.

`COc1ccc(NC(=O)C(=O)c2cn(CC(=O)N3CCCC3)c3ccccc23)cc1`: the call was inactive.
For `CCOc1ccc(S(=O)(=O)NCc2ccccn2)cc1NC(=O)c1ccccc1F` the value was “inactive”; for `Cc1cccc(C)c1OCCNC(=O)C(=O)NCc1ccco1`, “inactive”; for `CCOC(=O)c1ccc(Oc2cc(C)nc(SC)n2)cc1`, “inactive”.
In the case of `COc1ccccc1-c1nnc(SCc2ccccc2)o1` it was “inactive”.
In the case of `COc1cccc(N2CCN(C(=O)c3ccc(CS(=O)c4ccc(C)cc4)o3)CC2)c1` (stereo not drawn) it was “inactive”; in that of `CCCCOc1ccccc1C1CC(=O)NC2=C1C(=O)CCC2` (stereo not drawn), “inactive”; in that of `Cc1cc(NC(=O)CSc2nc(-c3ccco3)cc(C(F)(F)F)n2)no1`, “inactive”.
As to `Cc1cc(=O)[nH]c(N/N=C/c2cc(C)n(CC(F)(F)F)c2C)n1`, the compound was called inactive.
In the case of `COc1ccc(-c2nnc(SCc3ccccc3)o2)cc1` it was “inactive”; in that of `COc1ccc2c(COC(=O)c3cccc(S(=O)(=O)NCC(C)C)c3)cc(=O)oc2c1`, “inactive”.
For `COc1ccccc1OCC(=O)NNC(=O)c1ccoc1C` the value was “inactive”; for `O=C(N/N=C/c1ccc(Cl)cc1)c1sccc1OCc1ccc(F)cc1`, “inactive”; for `CCn1c2ccccc2c2cc(NC(=O)c3cc(OC)c(OC)c(OC)c3)ccc21`, “inactive”.
In the case of `Cc1[nH][nH]c(=O)c1C(c1ccc(-c2ccc(Cl)c(Cl)c2)o1)c1c(C)[nH][nH]c1=O` it was “inactive”; in that of `C/C(=N\NC(=O)c1c([N+](=O)[O-])c(C)nn1C)c1ccc(NC(=O)C2CCCC2)cc1`, “inactive”.
As to `CCOc1ccc(NC(=O)c2cc(OC)nc3ccccc23)cc1`, the call was inactive.
In the case of `COc1cc(-c2nnc(SCC3(c4ccc(Br)cc4)OCCO3)o2)cc(OC)c1OC`, the result was inactive.
For `CCCNS(=O)(=O)c1cccc(C(=O)OCc2cc(=O)oc3cc(OC)ccc23)c1` the value was “inactive”; for `Cc1cc(C)cc(C(=O)N2CC(=O)Nc3ccccc32)c1`, “inactive”.
In the case of `Cc1cc(C)nc(/N=C(\N)Nc2ccc(OCc3ccccc3)cc2)n1` it was “inactive”; in that of `COc1ccccc1CSc1nnc(-c2ccccc2)o1`, “inactive”.
Consider `Brc1ccc(CSc2nnc(-c3ccccc3)o2)cc1`, for which the result was inactive.
For `Cc1ccc(CCC(=O)Nc2ncc(Cc3cc(Cl)ccc3Cl)s2)o1` the value was “inactive”.
For `Cc1ccc(Oc2ccc(S(=O)(=O)N3CCOCC3)cc2C(N)=O)c(-n2nc3ccccc3n2)c1` the value was “inactive”; for `O=C(Cc1ccccc1)c1nnc(-c2ccccc2)o1`, “inactive”; for `COC(=O)c1cn(C(=O)c2ccc(OC)cc2)c2ccccc12`, “inactive”.
With `CCN(CC)CCC(=O)Nc1cccc2c1C(=O)c1ccccc1C2=O`, the result was inactive.
As for `CCN(CC)CCCNc1nc2cc(OC)c(OC)cc2c2nc(-c3ccccc3)nn12`, the result was inactive.
In the case of `CC(=O)N1CCC(=O)c2cc3ccccc3cc21` it was “inactive”; in that of `Cc1cnc(NC(=O)c2cc(S(=O)(=O)N(C)C)ccc2N2CCCC2)s1`, “inactive”; in that of `CCCOC(=O)c1[nH]c2c(c1C)C(=O)CC(c1cccs1)C2` (stereo not drawn), “inactive”.
For `Cc1ccc(/C=N/NC(=O)C2COc3ccccc3O2)s1` (stereo not drawn) the value was “inactive”.
In the case of `COc1cc(Nc2c3c(nc4ccccc24)CCCC3)cc(OC)c1OC`, the compound was classed as inactive.
In the case of `Cc1ccc(C(=O)c2cc([N+](=O)[O-])ccc2N2CCOCC2)cc1C` it was “inactive”; in that of `CC(=O)c1cccc(NC(=O)CSc2ncc(C(=O)Nc3ccccc3)c(=O)n2C)c1`, “inactive”.
Turning to `CCC1=Nc2cc(C(=O)NCCCOC)ccc2Sc2ccccc21`, the compound was classed as inactive.
In the case of `CCOC(=O)COc1cccc2c(=O)n(CC(=O)NCc3ccccc3)ccc12` it was “inactive”.

Source of the values: PubChem BioAssay AID720568 (Broad Institute, 2013).
